The campaign covered roughly 52,000 compounds. About 4,300 (8.3%) were called active. This is one part of a sample in which actives are shown more often than they occur. Values without a mark were called inactive. Cut-off read from the data, not from the text of the source: active = survival mostly below about 52% (no sharp cut-off); inactive = mostly above about 56%.
Each compound was assayed on DeltatarO mutant (assay: growth inhibition of S. aureus wild type versus tarO mutant, primary screen, teichoic acid synthesis inhibitors, RN4220, OD600 (AID 463173)). Conditions: OD600, 18 h, hits give low values, screened at 18.75 µg/mL (by protocol).

Compound | survival
Cc1cc(NC(=O)CCS(=O)(=O)c2cc(Br)cc3c2N(C(=O)C2CC2)CC3)ccc1Br | 83%
O=C(O)CCCC(=O)N1CCc2cc(S(=O)(=O)NCc3ccccc3)ccc21 | 111%
CCOC(=O)c1cnc2c(C)cc(C)cc2c1Nc1ccc(OCc2ccccc2)cc1 | 17% (active)
Cn1c(/C(C#N)=C/c2ccccc2Br)nc2ccccc21 | 79%
CCSc1nc2ccccc2c(OCc2cc(C(=O)OC)ccc2OC)c1C(=O)OC | -12% (active)
Cc1cccc(N2CCN(C(=O)C3CCN(c4ncnc5c4nc4n5CCCCC4)CC3)CC2C)c1 (stereo not drawn) | 6% (active)
Clc1ccccc1CNc1ncnc2c1nc1n2CCCC1 | 97%
Cc1cc(Cl)ccc1NC(=O)CSc1nc2c(c(=O)[nH]1)CCC2 | 80%
CCOc1ccc(-n2c(SCC(=O)c3ccccc3)nc3c([nH]c4ccccc43)c2=O)cc1 | 131%
CSc1oc(-c2ccc(F)cc2)nc1S(=O)(=O)c1ccc(Br)cc1 | 41% (active)
COc1ccc(-c2noc(-c3ccc(NC4CCCCC4)c([N+](=O)[O-])c3)n2)cc1OC | 68%
COc1ccc(OC)c(NC(=O)CSc2cn(CC(=O)N3CCOCC3)c3ccccc23)c1 | 91%
CCc1ccc(CN(Cc2ccco2)c2cnc(S(C)(=O)=O)nc2C(=O)Nc2ccccc2Cl)cc1 | 101%
Cc1ccc(NC(=O)c2nc(S(C)(=O)=O)ncc2N(Cc2ccc(C(C)(C)C)cc2)Cc2ccco2)cc1C | 52%
Cc1cccc(C)c1NC(=O)CSc1nc(-c2ccccc2)nc2c1Cc1c(CO)cnc(C)c1O2 | 87%
CCCC(O)c1nc2ccccc2n1Cc1ccccc1OC (stereo not drawn) | 105%
COc1ccc(Cl)cc1NS(=O)(=O)c1cc(Br)cc2c1N(C(=O)C1CC1)CC2 | 55% (active)
O=C(NC1CC1)C1CCN(C(=O)c2ccc(Cl)cc2)CC1 | 86%
CCOc1ccccc1CNS(=O)(=O)c1cnc(N)nc1 | 79%
COc1ccc(NC(=O)CSc2nc(-c3cccs3)cc(C(F)(F)F)n2)cc1Cl | 37% (active)
O=C(Nc1cccc(O)c1)c1cc2nc(-c3ccc(Br)cc3)cc(C(F)(F)F)n2n1 | 120%
CCc1ccc(CNC(=O)c2ccc(Cn3c(=O)c4cccn4c4cccnc43)cc2)cc1 | 67%

Compound | survival
Cc1cccc(C(=O)n2nc(-c3cccnc3)nc2NCc2ccc(F)cc2)c1 | 54%
Cc1oc(-c2ccc(C(=O)NCc3ccccc3F)cc2)nc1COc1ccccc1 | 77%
CCOC(=O)c1c(NC(=O)CS(=O)(=O)c2ccc(Cl)cc2)sc2c1CCCC2 | 77%
CCc1cccc(NC(=O)Cn2c(=O)n3nc(-c4cccc(F)c4)nc3c3ccccc32)c1 | 52% (active)
CC(Nc1ncnc2c1cnn2-c1cccc(Cl)c1)c1ccccc1 (stereo not drawn) | 124%
CCOc1ccccc1NC(=O)C1CCN(S(=O)(=O)c2ccc3c(c2)CCCN3C(C)=O)CC1 | 75%
CCC(Sc1nnc(C)n2c1cc1occc12)C(=O)Nc1ccccc1OC (stereo not drawn) | 77%
O=C(CSc1nncn2c1cc1occc12)Nc1ccc(F)c(Cl)c1 | 65%
Cc1cc(C)cc(OCCn2c(C3CC(=O)N(c4ccccc4Cl)C3)nc3ccccc32)c1 (stereo not drawn) | 85%
Cc1ccn2c(Nc3ccc4c(c3)OCCO4)c(-c3ccc(Cl)s3)nc2c1 | 102%
Cc1ccccc1N1CCN(S(=O)(=O)c2nnc(NC(=O)c3ccccc3)s2)CC1 | 26% (active)
Cc1ccc(C(=O)N2CC(=O)NC(=O)C2)cc1 | 83%
CC(C)c1nnc(N2C(=O)c3oc4ccccc4c(=O)c3C2c2ccccc2F)s1 (stereo not drawn) | 64%
CCOc1ccc(S(=O)(=O)N(CC(=O)NCCc2ccc(OC)c(OC)c2)c2ccccc2)cc1 | 49%
COc1ccc(Cl)cc1NC(=O)c1cc2ccccn2n1 | 124%
CCCc1cc(=O)[nH]c2nnc(SCCC(C)C)n12 | 90%
COc1ccc(Cl)cc1NC(=O)CSc1ccc(-c2sc(C)nc2C)nn1 | 105%
CCOC(=O)c1cc(S(=O)(=O)NCc2ccccc2)[nH]n1 | 124%
CCc1nc2ccccc2n1CCCCOc1ccc(Cl)cc1 | -3% (active)
COc1ccccc1N1CCN(C(=O)CSc2n[nH]c(-c3ccccc3)n2)CC1 | 88%
COc1ccc(NC(=O)c2sc3nc(C)c(C(=O)Nc4ccc(Cl)cc4)c(-c4ccc(Br)cc4)c3c2N)cc1 | 57%
Cc1ccc(C)c(N2CCN(C(=O)NCc3noc4ccccc34)CC2)c1 | 51%

Compound | survival
Cc1cc(C)c2oc(-c3cccc(NC(=O)c4ccc(-c5cccc([N+](=O)[O-])c5)o4)c3)nc2c1 | 75%
O=C(NCCc1ccccc1)c1ccc2c(c1)N(Cc1ccc(Cl)cc1)C(=O)CS2 | 144%
O=C(Nc1ccc(C(=O)N2CCN(c3ccccc3)CC2)cc1)c1nsc2ccccc12 | -1% (active)
Cc1oc2ncnc(N3CCOCC3)c2c1C(=O)Nc1ccc(Br)cc1F | 135%
Oc1ccc(Nc2ncnc3ccccc23)cc1 | 77%
CC1=C(C(=O)Nc2cccc(C(F)(F)F)c2)C(c2ccccc2)n2ncnc2N1 (stereo not drawn) | 103%
COCCNc1c(-c2ccccc2)nc2cc(C)ccn12 | 69%
CCc1ccc(C2c3c(n[nH]c3C)C(=O)N2c2ccc(C)cc2)cc1 (stereo not drawn) | 8% (active)
O=C(c1cn(CCOc2ccccc2F)c2ccccc12)C1CCCCC1 | -2% (active)
O=C(CSc1nc2cc(C(=O)NC3CCCC3)ccc2c(=O)n1CC1CCCO1)c1ccc(F)cc1 (stereo not drawn) | 96%
O=C(c1cc(-c2ccc(O)cc2)on1)N1CCN(c2ccccc2)CC1 | 96%
Cc1cccc(NC(=O)C2CCCN2S(=O)(=O)c2ccc3nc(-c4ccccc4)[nH]c3c2)c1 (stereo not drawn) | 37% (active)
Cc1ccc(Cn2c(C(=O)O)c(CNCc3ccc(OC(C)C)cc3)c3ccc(C)cc32)cc1 | 11% (active)
CCOC(=O)c1ccc(NC(=O)CSc2cc(-c3ccccc3)nc(C)n2)cc1 | 40% (active)
Cc1ccc2nc(COc3ccccc3NC(=O)c3ccc(F)cc3)cc(=O)n2c1 | 20% (active)
COc1cccc(C(=O)Nc2c(C(=O)Nc3ccc(F)cc3)oc3ccccc23)c1OC | 60%
CCC(C)c1ccc(OCC(=O)Nc2ccc(-c3nc4ncccc4o3)cc2)cc1 (stereo not drawn) | 44%
CNS(=O)(=O)c1ccc(NC(=O)c2cnn3c(C(F)F)cc(-c4ccccc4)nc23)cc1 | 66%
Cc1cc(Cl)ccc1-n1c(CCC(=O)O)ccc1-c1cccs1 | 47% (active)
COc1nc(Nc2ccc(C)cc2)nc(NC2CCCC2)n1 | 81%
OP(Oc1ccccc1)(Oc1ccccc1)=P(O)(Oc1ccccc1)Oc1ccccc1 | 97%
Cc1ccc2c(c1)C(C)(c1ccccc1)CC(C)(C)N2C(=O)c1ccc(F)cc1 (stereo not drawn) | -4% (active)

Compound | survival
CCOC(=O)c1cc(-c2ccc(OC)cc2)n(CCC(=O)Nc2cccc(C)c2C)c1C | 93%
CCOC(=O)c1ccc(CN(Cc2ccc(F)cc2)S(=O)(=O)c2ccc(F)cc2)cc1 | 87%
O=C(NCCc1ccc(Cl)cc1)c1ccc2c(c1)N(Cc1ccc(F)cc1Cl)C(=O)CS2 | 49%
Cc1ccc(C)c(N2CCN(c3ncnc4onc(C)c34)CC2)c1 | 90%
CCOc1ccc(C(C)C)cc1S(=O)(=O)Nc1cccc(-c2ccc(N3CCOCC3)nn2)c1 | 87%
COc1ccc(-c2cn3c(n2)sc2cc(C(=O)NCC(C)c4ccccc4)ccc23)cc1 (stereo not drawn) | 65%
Fc1ccc(CNc2ccc(N3CCCC3)cc2)cc1 | 97%
CC(C)(C)C1CCc2nc(NC(=O)Cc3ccc(Cl)cc3)sc2C1 (stereo not drawn) | 18% (active)
CCOC(=O)c1cnc2ccccc2c1NCC(C)O (stereo not drawn) | 89%
O=C(Cn1c(=O)oc2cc(S(=O)(=O)N3CCCC3)ccc21)NCc1ccc(F)cc1 | 114%
CCOc1ccc(NC(=O)c2oc3ccccc3c2NC(=O)C2CCCCC2)cc1 | 103%
COc1cc(Nc2nc(-c3ccc(OC)c(OC)c3)nc3ccccc23)cc(OC)c1 | -2% (active)
CCc1cccc(C)c1NC(=O)C1CCN(S(=O)(=O)c2cc(Br)cc3c2N(C(C)=O)CC3)CC1 | 59%
Cc1cccc(N2CCN(C(=O)c3cc4c(=O)n(C)c5ccccc5c4s3)CC2)c1C | 47% (active)
COc1ccc(CNC(=O)c2ccc3c(c2)CCN3S(=O)(=O)c2ccc(Cl)cc2)cc1 | 62%
COC(=O)CSc1nc2sc3c(c2c(=O)n1-c1ccccc1C)CC(C)(C)OC3 | 73%
Cc1nnc(SCc2ccc(Cl)cc2Cl)o1 | 80%
COC(=O)c1cnc(N2CCN(c3ccc(OC)cc3)CC2)c2ccccc12 | 62%
COc1cccc(C2=CC(c3ccccc3F)n3ncc(C(=O)Nc4ccc(F)cc4)c3N2)c1 (stereo not drawn) | 72%
CCOc1ccc(-n2c(-c3ccc(C)cc3)nc3c(cnn3-c3ccccc3)c2=O)cc1 | 42% (active)
C=CCn1c(=O)/c(=C2/Sc3ccccc3N2CC)s/c1=C1/C(=O)NN=C1C | 89%
Nc1c(-c2nc(-c3ccc(Cl)cc3)no2)nnn1-c1ccc(C(F)(F)F)c(Cl)c1 | 75%
